# Inconclusive results are not listed. Unmarked numbers belong to inactive results. Calls come from the whole dose curve. Non-standard residues stand in square brackets, D forms with d. Residues, ends and D or L forms follow the SMILES beside them. *: point of attachment. Sta = CC(C)C[C@H](N)[C@@H](O)CC(=O)O; Isovaleryl = CC(C)CC(=O)*
# Assay: qHTS assay for small molecules that induce genotoxicity in human embryonic kidney cells expressing luciferase-tagged ATAD5 - cell viability (AID 651634); note: nearly all actives have a fitted effect of over 25% in size
# Conditions: HEK293T ATAD5-luc cells viability, CellTiter-Fluor, 15.5 h; series mostly up to 83.3 µM; activity, negative = cytotoxicity: at the top concentration
# From the text: National Center for Advancing Translational Sciences [NCATS]
# NIH Chemical Genomics Center [NCGC]
# U.S. Environmental Protection Agency [EPA]
# National Institutes of Environmental Health Sciences [NIEHS]
# National Toxicology Program [NTP]
# U.S. Food and Drug Administration [FDA]
# Enhanced Level of Genome Instability Gene 1 (ELG1; human ATAD5) protein levels increase in response to various types of DNA damage. Using a luciferase reporter-gene tagged with ElG1, a cell-based assay [developed by Kyungjae Myung, NHGRI, NIH] was used to measure the induction of ATAD5 in human embryonic kidney cells (HEK293T). So, increase in luciferase activity can be used to identify the compounds that cause genetic stress. In addition to genotoxicity, these cells were also used to test for cytotoxicity by measuring the protease activity within live cells.
# Tox21 Assay Protocol Summary:
# For cytotoxicity screening, 2,000 cells in 5 uL/well were dispensed into white, solid-bottom 1536-well plates using a Multidrop Combi (Thermo Scientific) dispenser. Following transfer of 23 nL compound or DMSO vehicle by a pin tool, the plates were incubated 15.5 hr at 37C and 5% CO2. 1 ul CellTiter-Fluor reagent (Promega, Madison, WI) was then added to each plate and following 30 min incubation at 37C, fluorescence intensity was quantified on a ViewLux CCD-based plate reader.
# % is set by controls: 0 for no effect and ±100 for the full control effect.
row,SMILES,"activity, negative = cytotoxicity"
1,CCCCC(CC)COC(=O)CC#N (stereo not given),13.9%
2,O=C(O)CCCCCCCCCC(=O)O,12.5%
3,CN(C)CCc1c[nH]c2ccc(C[C@H]3COC(=O)N3)cc12,15%
4,CC(CC(=O)Cl)CC(C)(C)C (stereo not given),6.06% [at 95.3 µM]
5,CC(C)C[P+](C)(CC(C)C)CC(C)C,-5.89% [at 95.3 µM]
6,CCCC(=O)C(CC)Sc1ccoc1C (stereo not given),2.39%
7,C/C(Cl)=C/CCl,9.23% [at 95.3 µM]
8,O=C[C@@H](O)[C@H](O)[C@H](O)CO,11.5%
9,N[C@H]1C(O)O[C@H](CO)[C@@H](O)[C@@H]1O (stereo not given in full),-10.6%
10,c1coc(Cn2cccc2)c1,-11.4%
11,O=C(O)COc1ccc2ccccc2c1,5.7%
12,CC/C=C\CCCCCCCCCCOC(C)=O,5.9%
13,COC(=O)c1c(C)cc(O)c(C)c1O,19.5%
14,N#Cc1ccccc1C#N,-4.77%
15,N=C(N)N,13.1%
16,O=S(=O)(O)c1ccc(Cl)cc1,25.9%
17,O=C1CC2(CCCC2)CC(=O)N1CCNCC1COc2ccccc2O1 (stereo not given),-2.22%
18,CC(C)OC(=O)C(C(=O)OC(C)C)=C1SC=CS1,10.4%
19,O=Cc1ccc(C(=O)O)cc1,16% [at 95.3 µM]
20,CC(O)CCCCn1c(=O)c2c(ncn2C)n(C)c1=O (stereo not given),3.13%

row,SMILES,"activity, negative = cytotoxicity"
1,O=c1c(O)c(O)c1=O,7.38%
2,NNC(=O)OCc1ccccc1,-7.03%
3,COc1cnc(NS(=O)(=O)c2ccc(N)cc2)nc1,11.1% [at 39.1 µM]
4,CC(C)CC(=O)N[C@H](C(=O)N[C@H](C(=O)N[C@@H](CC(C)C)[C@@H](O)CC(=O)N[C@@H](C)C(=O)N[C@@H](CC(C)C)[C@@H](O)CC(=O)O)C(C)C)C(C)C (Isovaleryl-VV[Sta]A[Sta]-OH),8.63%
5,CCCCN1C(=O)c2ccccc2C1=O,10% [at 95.3 µM]
6,CC(C)c1cc(C(C)C)cc(C(C)C)c1,19.7%
7,N=C(N)N1CCc2ccccc2C1,20.8%
8,Nc1ccc(C(=O)NCC(=O)O)cc1,9.67% [at 39.1 µM]
9,COC(=O)c1ccc(C(=O)O)cc1,14.6%
10,CCCCCCCCOCCC#N,8.77%
11,CC(C)(C)c1ccc(N)cc1,-8.73%
12,NCC1CCC(C(=O)Oc2ccc(CCC(=O)O)cc2)CC1 (stereo not given),-9.4%
13,CC(=O)Oc1ccc(C(C)=O)cc1,5.7% [at 95.3 µM]
14,O=C(O)P(=O)(O)O,13%
15,Cc1cc(C)c(C)c(C)c1,5.7%
16,CCCCN=C(N)N=C(N)N,-5.57%
17,COc1cc(NS(=O)(=O)c2ccc(N)cc2)ncn1,8.05% [at 39.1 µM]
18,CC(C)(Sc1cc(C(C)(C)C)c(O)c(C(C)(C)C)c1)Sc1cc(C(C)(C)C)c(O)c(C(C)(C)C)c1,11.5% [at 39.1 µM]
19,CCCCCCCCCCCC(C)=O,-11.7%
20,CCCCS,8.42% [at 95.3 µM]

# Reference: PubChem BioAssay (Tox21)
